Assay results as given in PubChem BioAssay (Tox21).
Inconclusive results are not listed. The source made the active and inactive calls. Unless noted, calls come from the whole dose curve; as a rule, active = well fitted curve in the direction sought with a large enough effect in the repeat runs; inconclusive = weak or mixed curves; inactive = no such curve, though single readings can be large; an effect the other way counts as inactive or inconclusive.

Tests used:
[1] = qHTS assay to identify small molecule antagonists of the thyroid receptor (TR) signaling pathway - cell viability counter screen (AID 743064); note: nearly all actives have a fitted effect of over 50% in size; note: potency is the fitted concentration of half-maximal effect
Summary of the method: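 Viability of T3-stimulated (1 nM final) GH3.TRE-Luc cells is measured by CellTiter-Fluor fluorescence after 23.5 h compound exposure at 37 °C plus 30 min reagent incubation.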

[2] = qHTS assay to identify small molecule antagonists of the thyroid receptor (TR) signaling pathway (AID 743065); note: nearly all actives have a fitted effect of over 55% in size; note: potency is the fitted concentration of half-maximal effect
Summary of the method: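 Antagonism measured as loss of luciferase signal in GH3 cells stably carrying a TRE-luciferase reporter, co-treated with compound and T3 (1 nM final) for 23.5 h at 37 C. Viability was read in the same well by CellTiter-Fluor.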

[3] = system: thyroid hormone receptor (rat, GH3 cells); test: qHTS assay to identify small molecule agonists of the thyroid receptor (TR) signaling pathway (AID 743066; calls by dose curve)
[4] = qHTS assay to identify small molecule antagonists of the estrogen receptor alpha (ER-alpha) signaling pathway - cell viability counter screen (AID 743074; calls by dose curve; note: nearly all actives have a fitted effect of over 45% in size; note: potency is the fitted concentration of half-maximal effect)
[5] = qHTS assay to identify small molecule antagonists of the estrogen receptor alpha (ER-alpha) signaling pathway using the BG1 cell line - cell viability counter screen (AID 743081);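 note: compound given together with 17beta-estradiol as the ER stimulus; nearly all actives have a fitted effect of over 45% in size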; note: potency is the fitted concentration of half-maximal effect
[6] = molecular target: Estrogen receptor (Homo sapiens) (UniProt P03372); test: qHTS assay to identify small molecule antagonists of the estrogen receptor alpha (ER-alpha) signaling pathway (AID 743069; active = well fitted curve in the direction sought with a large enough effect in the signal ratio in the repeat runs, not every such curve was filed as active; the % refers to the signal ratio)
Chain of Estrogen receptor (Homo sapiens) (P03372 whole entry, looked up): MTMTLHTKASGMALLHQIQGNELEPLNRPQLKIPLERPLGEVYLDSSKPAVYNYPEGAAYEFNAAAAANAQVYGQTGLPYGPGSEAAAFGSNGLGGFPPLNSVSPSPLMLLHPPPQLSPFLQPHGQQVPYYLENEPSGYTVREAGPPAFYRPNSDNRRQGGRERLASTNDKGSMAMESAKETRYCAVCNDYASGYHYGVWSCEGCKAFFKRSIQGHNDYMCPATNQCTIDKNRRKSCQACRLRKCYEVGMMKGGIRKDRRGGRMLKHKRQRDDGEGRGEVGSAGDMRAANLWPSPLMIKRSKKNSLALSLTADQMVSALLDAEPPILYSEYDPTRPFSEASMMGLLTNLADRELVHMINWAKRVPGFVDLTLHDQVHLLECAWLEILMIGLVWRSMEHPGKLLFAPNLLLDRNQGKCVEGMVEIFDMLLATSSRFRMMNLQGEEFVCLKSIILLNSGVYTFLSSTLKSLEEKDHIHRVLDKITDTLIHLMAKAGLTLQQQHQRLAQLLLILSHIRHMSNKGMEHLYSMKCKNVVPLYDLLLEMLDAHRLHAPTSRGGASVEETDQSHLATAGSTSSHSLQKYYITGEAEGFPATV
Summary of the method: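 Fluorescence intensity from a beta-lactamase FRET substrate served as the read-out. Cells: HEK293 with stably integrated ER-alpha-UAS-bla reporter. Agonist 17beta-estradiol was co-added with compounds; incubation 18 hr at 37C, substrate 2 hr at room temperature.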

[7] = molecular target: Estrogen receptor (Homo sapiens) (UniProt P03372); test: qHTS assay to identify small molecule agonists of the estrogen receptor alpha (ER-alpha) signaling pathway (AID 743075; calls by dose curve)
[8] = molecular target: Estrogen receptor (Homo sapiens) (UniProt P03372); test: qHTS assay to identify small molecule agonists of the estrogen receptor alpha (ER-alpha) signaling pathway using the BG1 cell line (AID 743079); note: nearly all actives have a fitted effect of over 20% in size; note: potency is the fitted concentration of half-maximal effect
Aromatase (Homo sapiens) = Aromatase (Homo sapiens) (UniProt P11511); test: qHTS assay to identify aromatase inhibitors (AID 743083); note: nearly all actives have a fitted effect of over 55% in size; note: potency is the fitted concentration of half-maximal effect
Chain of Aromatase (Homo sapiens) (P11511 whole entry, looked up): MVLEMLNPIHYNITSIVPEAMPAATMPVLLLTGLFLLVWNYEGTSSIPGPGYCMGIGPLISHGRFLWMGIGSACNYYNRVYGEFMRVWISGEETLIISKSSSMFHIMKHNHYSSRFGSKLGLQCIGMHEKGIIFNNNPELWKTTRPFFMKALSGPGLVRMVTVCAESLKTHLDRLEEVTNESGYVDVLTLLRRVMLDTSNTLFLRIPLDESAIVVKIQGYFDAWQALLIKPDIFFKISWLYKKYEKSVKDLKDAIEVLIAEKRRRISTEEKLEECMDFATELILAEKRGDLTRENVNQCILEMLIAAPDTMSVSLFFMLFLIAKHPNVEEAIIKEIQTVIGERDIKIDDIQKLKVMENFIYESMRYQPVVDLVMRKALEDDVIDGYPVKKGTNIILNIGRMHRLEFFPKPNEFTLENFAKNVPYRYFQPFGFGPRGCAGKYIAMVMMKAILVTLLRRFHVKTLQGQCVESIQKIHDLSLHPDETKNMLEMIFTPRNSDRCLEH

[9] = qHTS assay to identify small molecule antagonists of the estrogen receptor alpha (ER-alpha) signaling pathway using the BG1 cell line (AID 743080; calls by dose curve;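 note: BG1 cells stimulated with 17beta-estradiol alongside compound; series mostly up to about 70 µM; nearly all actives have a fitted effect of over 25% in size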)
Summary of the method: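 Seeding, 24 h rest, compound transfer from DMSO, 17beta-estradiol addition, 21.5 h incubation, CellTiter-Fluor (30 min, 37 C), then ONE-Glo (30 min, room temperature): this sequence was run on BG1-Luc-4E2 reporter cells.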

Measured: Potency

CC(=O)N[C@@H](Cc1ccc(O)cc1)C(=O)O
inactive: [1] | [2] | [3] | [4] | [5]

C/C(C=O)=C\c1ccccc1
not listed: [9]
inactive: all other assays above

O=C1NC(=O)c2cccc3cccc1c23
not listed: [6]
inactive: all other assays above

c1ccc(CCCc2ccncc2)cc1
active: Aromatase (Homo sapiens) 30.6 µM
inactive: all other assays above

CCCCOC(=O)CCCCC(=O)OCCCC
inactive: [1] | [2] | [3] | [4] | [5]

Nc1ccc(N=Nc2ccc(N)cc2)cc1
active: [1] 24.3 µM
not listed: [5]
inactive: all other assays above

CCCCCCC(O)CCCCCCCCCCC(=O)OC (stereo not given)
inactive: [1] | [2] | [3] | [4] | [5]

CC(CN(CCN(CC(C)OCCO)CC(C)OCCO)CC(C)OCCO)OCCO (stereo not given)
inactive: [1] | [2] | [3] | [4] | [5] | Aromatase (Homo sapiens)

CCC(=O)OCc1ccc(OC)cc1
inactive: [1] | [2] | [3] | [4] | [5]

O=C(NS(=O)(=O)/C=C/c1ccccc1)c1ccc(F)cc1Cl
not listed: [6] | [8] | [9]
inactive: all other assays above

CC(C)(C)C(O)/C=C/c1ccc2c(c1)OCO2 (stereo not given)
not listed: [5] | [8]
inactive: all other assays above

CN1CCCN(C(c2ccccc2)c2ccc(Cl)cc2)CC1 (stereo not given)
active: [1] 6.68 µM | [2] 10.6 µM
not listed: [4] | [5]
inactive: all other assays above

Nc1nc2ccc(OC(F)(F)F)cc2s1
active: [2] 21.1 µM | [8] 5.96 µM
not listed: [7] | [9]
inactive: all other assays above

Nc1cccc2c(N)cccc12
inactive: [1] | [2] | [3] | [6] | [7] | [9]

SCCc1cnccn1
not listed: [4] | [7] | [8]
inactive: all other assays above

CC(C)N=C=NC(C)C
not listed: [7] | [8]
inactive: all other assays above

CCN(Cc1cccc(S(=O)(=O)O)c1)c1ccc(C(=C2C=CC(=[N+](CC)Cc3cccc(S(=O)(=O)O)c3)C=C2)c2ccccc2S(=O)(=O)[O-])cc1
active: [1] 34.5 µM | [2] 15.4 µM | [5] 38.7 µM | Aromatase (Homo sapiens) 17.3 µM
inactive: [3] | [6] | [7]

c1ccc(CNc2ncnc3c2ncn3C2CCCCO2)cc1 (stereo not given)
active: [8] 3.44 µM
not listed: [9]
inactive: all other assays above

CC(=O)Oc1cccc(O)c1
not listed: [9]
inactive: all other assays above

O=C1OC(=O)c2c(Br)c(Br)c(Br)c(Br)c21
inactive: [1] | [2] | [3] | [4] | [5]

COc1cc(S(=O)(=O)Nc2ccccc2)c(OC)cc1N
not listed: [4]
inactive: all other assays above

COC(OC)OC
not listed: [4]
inactive: all other assays above

N[C@@H](Cc1cc(I)c(O)c(I)c1)C(=O)O
not listed: [4] | [5]
inactive: all other assays above

CS(=O)(=O)c1ccc([C@@H](C[C@H]2CCC(=O)C2)C(=O)Nc2cnccn2)cc1Cl
not listed: [6]
inactive: all other assays above

O=C(/C=C/c1ccc([N+](=O)[O-])cc1)c1ccccc1
active: [2] 61.3 µM
not listed: [7] | [9]
inactive: all other assays above

O=C(O)CCCc1c[nH]c2ccccc12
inactive: [1] | [2] | [3] | [4] | [5] | Aromatase (Homo sapiens)

CC1CCCO1 (stereo not given)
inactive: [1] | [2] | [3] | [4] | [5] | Aromatase (Homo sapiens)

CCN(CC)c1ccc(C(=C2C=CC(=[N+](CC)CC)C=C2)c2ccc(S(=O)(=O)O)cc2S(=O)(=O)[O-])cc1
inactive: [1] | [3]
active: [2] 19.3 µM | [4] 24.5 µM | [5] 30.6 µM | Aromatase (Homo sapiens) 9.69 µM

O=C(O)CCC(=O)OC[C@@H](NC(=O)C(Cl)Cl)[C@H](O)c1ccc([N+](=O)[O-])cc1
inactive: [1] | [2] | [3] | [4] | [5] | Aromatase (Homo sapiens)

CC(C)(O)c1coc(S(=O)(=O)NC(=O)Nc2c3c(cc4c2CCC4)CCC3)c1
inactive: [1] | [2] | [3] | [4] | [5] | Aromatase (Homo sapiens)

COc1ccc(N)c([N+](=O)[O-])c1
inactive: [1] | [2] | [3] | [4] | [5] | Aromatase (Homo sapiens)

CC(C)Cc1ccc(CC(=O)O)cc1
inactive: [1] | [2] | [3] | [4] | [5] | Aromatase (Homo sapiens)

CCCCCCCC(=O)OCCCCCC
inactive: [1] | [2] | [3] | [4] | [5] | Aromatase (Homo sapiens)

CC(C)COC(=O)c1ccc(O)cc1
inactive: [1] | [2] | [3] | [4] | [5] | Aromatase (Homo sapiens)

Cc1ccc(Cl)cc1N
inactive: [1] | [2] | [3] | [4] | [5] | Aromatase (Homo sapiens)

CC(C(=O)O)c1ccc(C(=O)c2cccs2)cc1 (stereo not given)
inactive: [1] | [2] | [3] | [4] | [5] | Aromatase (Homo sapiens)

Nc1ccc(S(=O)(=O)NCc2ccccc2)cc1
inactive: [1] | [2] | [3] | [4] | [5] | Aromatase (Homo sapiens)

C=Cc1ccc(OC(C)=O)cc1
not listed: [4] | [6]
inactive: all other assays above

O=C(O)c1ccc(O)cc1O
inactive: [1] | [2] | [3] | [4] | [5] | Aromatase (Homo sapiens)

CCCCCCOC(=O)CCCCC
inactive: [1] | [2] | [3] | [4] | [5] | Aromatase (Homo sapiens)

COC(CC(C)CCCC(C)(C)O)OC (stereo not given)
inactive: [1] | [2] | [3] | [4] | [5] | Aromatase (Homo sapiens)

O=C1OC[C@H](Cc2cccc(O)c2)[C@H]1Cc1cccc(O)c1
inactive: [1] | [2] | [3] | [4] | [5] | Aromatase (Homo sapiens)

COc1ccc(C)cc1
inactive: [1] | [2] | [3] | [4] | [5] | Aromatase (Homo sapiens)

CC(=O)C(C)=O
inactive: [1] | [2] | [3] | [4] | [5] | Aromatase (Homo sapiens)

CC1CCC(C(C)CS)CC1S (stereo not given)
inactive: [1] | [2] | [3] | [4] | [5] | Aromatase (Homo sapiens)

O=C(O)/C=C/c1ccc(O)c(O)c1
inactive: [1] | [2] | [3] | [4] | [5] | Aromatase (Homo sapiens)

CC(=O)NCCO
inactive: [1] | [2] | [3] | [4] | [5] | Aromatase (Homo sapiens)

O=C1CC[C@@H](C(=O)O)N1
inactive: [1] | [2] | [3] | [4] | [5] | Aromatase (Homo sapiens)

CC1=CC[C@@]23C[C@@H]1C(C)(C)[C@@H]2CC[C@H]3C
inactive: [1] | [2] | [3] | [4] | [5] | Aromatase (Homo sapiens)

CCCCCCCCCCCCCOC(=O)CCSCCC(=O)OCCCCCCCCCCCCC
inactive: [1] | [2] | [3] | [4] | [5] | Aromatase (Homo sapiens)

Cc1c[nH]c2ccccc12
inactive: [1] | [2] | [3] | [4] | [5] | Aromatase (Homo sapiens)

CCCCCC
inactive: [1] | [2] | [3] | [4] | [5] | Aromatase (Homo sapiens)

CCCCCCC(CO)CCCC (stereo not given)
inactive: [1] | [2] | [3] | [4] | [5] | Aromatase (Homo sapiens)

CNCc1ccc(NC(=O)c2c[nH]c3c2C(=O)CCC3)cc1
inactive: [1] | [2] | [3] | [4] | [5] | Aromatase (Homo sapiens)

Nc1nc(-c2ccc([N+](=O)[O-])cc2)cs1
inactive: [1] | [2] | [3] | [4] | [5] | Aromatase (Homo sapiens)

C1=CCC2CC=CC2C1 (stereo not given)
inactive: [1] | [2] | [3] | [4] | [5] | Aromatase (Homo sapiens)

CC[C@H]1OC(=O)[C@H](C)[C@@H](O[C@H]2C[C@@](C)(OC)[C@@H](O)[C@H](C)O2)[C@H](C)[C@@H](O[C@@H]2O[C@H](C)C[C@H](N(C)C)[C@H]2O)[C@](C)(O)C[C@@H](C)C(=O)[C@H](C)[C@@H](O)[C@]1(C)O
inactive: [1] | [2] | [3] | [4] | [5] | Aromatase (Homo sapiens)

CCC1CCC(CCC(=O)O)C1 (stereo not given)
inactive: [1] | [2] | [3] | [4] | [5] | Aromatase (Homo sapiens)

CC(=O)OCC1=C(C(=O)O)N2C(=O)[C@@H](NC(=O)CSc3ccncc3)[C@H]2SC1
inactive: [1] | [2] | [3] | [4] | [5] | Aromatase (Homo sapiens)

O=C(O)CN1C(=O)c2cccc3cccc(c23)C1=O
inactive: [1] | [2] | [3] | [4] | [5] | Aromatase (Homo sapiens)

CSSc1ccoc1C
inactive: [1] | [2] | [3] | [4] | [5] | Aromatase (Homo sapiens)

CC(=O)OCC(=O)[C@@]1(OC(C)=O)[C@@H](C)C[C@H]2[C@@H]3C[C@H](F)C4=CC(=O)C=C[C@]4(C)[C@@]3(F)[C@@H](O)C[C@@]21C
inactive: [1] | [2] | [3] | [4] | [5] | Aromatase (Homo sapiens)

CC(C)(C(=O)c1cccnc1)c1cccnc1
not listed: [2] | [3]
inactive: all other assays above

CCCCCCCCCCCCCOS(=O)(=O)O
inactive: [1] | [3] | [4] | [5] | Aromatase (Homo sapiens)

CCCCCCCCCCCCCCCCCC(=O)OCC(CC)CCCC (stereo not given)
inactive: [1] | [2] | [3] | [5] | Aromatase (Homo sapiens)

CC(CO)(CO)C(=O)O
not listed: [2] | [3]
inactive: all other assays above

CC(CCc1ccc(O)cc1)NCCc1ccc(O)c(O)c1 (stereo not given)
not listed: [3] | [6] | Aromatase (Homo sapiens)
inactive: all other assays above

CO[C@@H]1[C@@H](OC)[C@H](C)[C@@](O)(CC(=O)O)O[C@H]1[C@H](C)[C@H]1O[C@@]2(CC[C@@](C)([C@H]3CC[C@@](C)([C@@H]4O[C@@H]([C@H]5O[C@](C)(O)[C@H](C)C[C@@H]5C)C[C@@H]4OC4C[C@H](OC)[C@@H](OC)[C@H](C)O4)O3)O2)C[C@H](O)[C@H]1C (stereo not given in full)
inactive: [7] | Aromatase (Homo sapiens)
active: [1] 0.422 µM | [2] 0.335 µM | [5] 2.98 µM
